ADAM10 inh – inhibits human ADAM10 | O14672 | recombinant ADAM10, EDANS/DABCYL FRET peptide cleavage, 3 h | inhibition, % at 7 µM | hit rate 0.62% among 370,000 | AID 720582;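 active = inhibition above a per-campaign cutoff equal to the mean of compounds falling between control-based bounds plus 3 SD, cut at about 20% in these data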;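 also: 0% = DMSO wells while the 100% control is not disclosed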
PLCg1 inh – PLC-gamma1 (human) inhibition, primary screen. AID 720700. purified PLC-gamma1, fluorogenic substrate, fluorescence. hit rate 0.84% among 370,000. P19174. inhibition, % at 12.2 µM; in the data active = inhibition above about 9.5%
Target sequence (P19174 whole entry, looked up): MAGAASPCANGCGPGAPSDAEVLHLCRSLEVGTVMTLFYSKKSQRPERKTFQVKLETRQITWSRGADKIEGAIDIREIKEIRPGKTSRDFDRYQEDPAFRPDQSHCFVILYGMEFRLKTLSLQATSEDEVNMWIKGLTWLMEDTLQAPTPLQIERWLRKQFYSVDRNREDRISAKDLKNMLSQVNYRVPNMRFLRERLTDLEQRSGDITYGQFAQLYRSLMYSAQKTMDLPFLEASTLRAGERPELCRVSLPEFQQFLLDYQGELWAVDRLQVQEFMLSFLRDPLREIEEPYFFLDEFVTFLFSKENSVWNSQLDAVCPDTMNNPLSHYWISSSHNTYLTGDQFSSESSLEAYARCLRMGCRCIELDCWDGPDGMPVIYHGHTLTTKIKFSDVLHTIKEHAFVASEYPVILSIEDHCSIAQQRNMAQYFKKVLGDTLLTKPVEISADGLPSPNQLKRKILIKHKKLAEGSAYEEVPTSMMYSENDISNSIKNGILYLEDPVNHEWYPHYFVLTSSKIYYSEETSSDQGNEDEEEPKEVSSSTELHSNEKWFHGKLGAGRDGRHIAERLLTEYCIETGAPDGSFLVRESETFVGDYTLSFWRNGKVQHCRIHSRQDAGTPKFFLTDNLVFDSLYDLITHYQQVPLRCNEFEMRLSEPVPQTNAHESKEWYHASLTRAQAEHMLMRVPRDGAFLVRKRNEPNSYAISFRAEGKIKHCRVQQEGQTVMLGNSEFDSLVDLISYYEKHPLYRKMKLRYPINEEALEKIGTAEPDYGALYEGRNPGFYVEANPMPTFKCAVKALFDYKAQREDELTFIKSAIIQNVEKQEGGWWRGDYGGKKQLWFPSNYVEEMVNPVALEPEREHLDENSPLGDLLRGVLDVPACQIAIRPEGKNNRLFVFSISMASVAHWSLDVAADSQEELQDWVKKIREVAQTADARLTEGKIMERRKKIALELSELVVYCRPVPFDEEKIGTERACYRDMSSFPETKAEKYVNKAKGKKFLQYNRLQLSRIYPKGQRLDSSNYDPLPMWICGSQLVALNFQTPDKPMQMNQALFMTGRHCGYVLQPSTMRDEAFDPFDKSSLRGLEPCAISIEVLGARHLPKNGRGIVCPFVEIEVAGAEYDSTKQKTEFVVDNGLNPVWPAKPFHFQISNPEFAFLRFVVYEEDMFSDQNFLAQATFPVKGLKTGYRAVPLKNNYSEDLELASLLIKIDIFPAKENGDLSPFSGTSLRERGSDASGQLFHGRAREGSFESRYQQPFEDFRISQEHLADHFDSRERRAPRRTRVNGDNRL
PLCb3 inh – PLC-beta3 (human) inhibition, primary screen | inhibition, % at 12.2 µM | Purified PLC-beta3, fluorogenic substrate, fluorescence | Q01970 | hit rate 0.18% among 370,000;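 also: 0% = median of compound wells on plate and 100% = full blocker control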
KLK7 zymogen act – proKLK7 (human) activation, primary screen | AID 652039 | P49862 | hit rate 0.9% among 370,000 | purified proKLK7, EDANS-DABCYL substrate fluorescence; 100% is mature enzyme control, 0% vehicle | activation, % at 7 µM;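 active = activation above the mean of all tested compounds plus 3 SD, computed per campaign excluding outliers beyond control limits, cut at about 13% in these data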
ADAM17 inh – ADAM17 inhibition, QFRET primary screen | recombinant ADAM17, EDANS/DABCYL FRET peptide cleavage | hit rate 0.83% among 370,000 | AID 720648 | inhibition, % at 6.95 µM;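 active = inhibition above the mean of compounds lying between control limits plus 3 SD, set per campaign, cut at about 8.5% in these data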;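 also: 0% = DMSO-only wells as the low control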
ADAM10 counter – ADAM10 inhibition, counter-screen for ADAM17 exosite hits; shares compounds with ADAM17 inh; recombinant ADAM10, EDANS/DABCYL FRET peptide cleavage, 3 h; inhibition, % at 6.95 µM; hit rate 47% among 2,900; AID 743256;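 active = mean inhibition over the triplicate runs exceeds the activity threshold set in the earlier primary screen, cut at about 20% in these data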;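 also: 0% = DMSO wells and 100% = marimastat wells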
ADAM17 confirm – confirmation of inhibitors of human ADAM17; recombinant ADAM17, EDANS/DABCYL QFRET peptide cleavage; shares compounds with ADAM17 inh; inhibition, % at 6.95 µM; hit rate 65% among 2,900;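 active = mean inhibition across replicates above the hit cutoff set in the primary screen, cut at about 8.5% in these data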;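 also: 0% = DMSO wells and 100% = marimastat wells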
PLCg1 ctr – counter-screen for PLC-beta3 inhibitors: inhibitors of human PLC-gamma1; hit rate 3.1% among 3,300; AID 743258; inhibition, % at 12.3 µM; purified PLC-gamma1, fluorogenic substrate, fluorescence; shares compounds with PLCg1 inh; in the data active = inhibition above about 9.5%
PLCb3 confirm – confirmation of human PLC-beta3 inhibitors; purified PLC-beta3, fluorogenic substrate fluorescence; shares compounds with PLCg1 inh; inhibition, % at 12.3 µM; hit rate 1% among 3,300
* hit, by the source's call. An excerpt weighted towards active compounds, which were near 2.9% of everything screened. Rule as the data show it, unless noted: active = inhibition above about 11%; inactive = the rest.

CCc1ccc(/C=N/NC(=O)c2cc(-c3ccccc3OC)nc3ccccc23)s1 was read as ADAM10 inh 8, PLCg1 inh -43, PLCb3 inh -96, KLK7 zymogen act -32, ADAM17 inh 9.2*, ADAM10 counter -30 and ADAM17 confirm 5.
For CCCC(=O)NC1CCc2cc(OC)c(OC)c(OC)c2-c2ccc(OC)c(=O)cc21 (stereo not given) the results were ADAM10 inh -5, PLCg1 inh 0, PLCb3 inh -3, KLK7 zymogen act 0 and ADAM17 inh 7.
`C[C@@]12C(=O)N(c3cccc(Cl)c3)C(=O)N1[C@H](c1ccc(Cl)cc1)[C@@H]1C(=O)N(C3CCCCC3)C(=O)[C@@H]12` gave ADAM10 inh 14, PLCg1 inh 3, PLCb3 inh 3, KLK7 zymogen act 0, ADAM17 inh 10*, ADAM10 counter 38* and ADAM17 confirm 22*.
`COc1cc(/C=C(\C#N)C(=O)Nc2cccnc2)ccc1OC(C)C` gave ADAM10 inh -15, PLCg1 inh -2, PLCb3 inh 0, KLK7 zymogen act -1 and ADAM17 inh 1.
`CCC(CC)C(=O)Nc1c2c(nn1-c1ccc(OC)cc1)CS(=O)C2` (stereo not given) gave ADAM10 inh 8, PLCg1 inh 12*, PLCb3 inh 6, KLK7 zymogen act -1, ADAM17 inh 8.7*, ADAM10 counter 19, ADAM17 confirm 8, PLCg1 ctr -6 and PLCb3 confirm -16.
`Cc1onc(-c2c(F)cccc2Cl)c1C(=O)N1CCCC1` gave ADAM10 inh -10, PLCg1 inh 4, PLCb3 inh 3, KLK7 zymogen act 1 and ADAM17 inh -3.
`O=C(N/N=C/c1ccc(N2CCCC2)c([N+](=O)[O-])c1)c1cccnc1` gave ADAM10 inh 17, PLCg1 inh 18*, PLCb3 inh 16*, KLK7 zymogen act 0, ADAM17 inh 9.0*, ADAM10 counter 21*, ADAM17 confirm 12*, PLCg1 ctr -1 and PLCb3 confirm 6.
Screening O=C(Nc1ccccc1)Nc1cccc(Cl)c1Cl returned ADAM10 inh 15, PLCg1 inh 16*, PLCb3 inh 10, KLK7 zymogen act 0, ADAM17 inh 12*, ADAM10 counter 13, ADAM17 confirm 8, PLCg1 ctr -5 and PLCb3 confirm -2.
`O=C(CN1CCN(c2cccc(C(F)(F)F)c2)CC1)Nc1cccc(C(F)(F)F)c1` gave ADAM10 inh 13, PLCg1 inh 5, PLCb3 inh -2, KLK7 zymogen act 0, ADAM17 inh 8.8*, ADAM10 counter 24* and ADAM17 confirm 12*.
CN1C(=O)SC(Nc2ccc(F)cc2)C1=O (stereo not given) was read as ADAM10 inh -14, PLCg1 inh -2, PLCb3 inh -1, KLK7 zymogen act 0 and ADAM17 inh -4.
Screening Cc1cc([N+](=O)[O-])nn1Cc1ccc(C(=O)N/N=C/c2ccc(N(C)C)cc2)cc1 returned ADAM10 inh 0, PLCg1 inh 1, PLCb3 inh -10, KLK7 zymogen act 1 and ADAM17 inh 3.
COc1ccc(CCNC(=O)Nc2nc(C(N)Cc3ccccc3)cs2)cc1OC (stereo not given) was read as ADAM10 inh 13, PLCg1 inh 9.6*, PLCb3 inh 7, KLK7 zymogen act 0, ADAM17 inh 8, PLCg1 ctr -4 and PLCb3 confirm 1.
For Clc1ccc(-c2cn3cccnc3n2)cc1Cl the results were ADAM10 inh inactive, PLCg1 inh -223, PLCb3 inh -263, KLK7 zymogen act 6 and ADAM17 inh -243.
Screening COC(=O)[C@@]12C[C@@H](CC(=O)N3CCSCC3)C(=O)N(CCc3ccc(OC)c(OC)c3)C1=CCC(C)(C)C2 returned ADAM10 inh -5, PLCg1 inh -2, PLCb3 inh 2, KLK7 zymogen act 0 and ADAM17 inh -3.
`C#CCNC(=O)C[C@H]1C[C@@]2(C(=O)OC)C(=C[C@H](C(C)(C)C)O[C@@H]2C)N(CCCCCCCC)C1=O` gave ADAM10 inh 6, PLCg1 inh 2, PLCb3 inh 3, KLK7 zymogen act 0 and ADAM17 inh 3.
For Cc1cc(=O)c(C(=O)O)nn1-c1ccccc1Cl the results were ADAM10 inh -2, PLCg1 inh -2, PLCb3 inh -7, KLK7 zymogen act 0 and ADAM17 inh -5.
`Cc1ccc(Nc2nc(Nc3ccc(C)cc3)nc(SC3=NCCS3)n2)cc1` gave ADAM10 inh 15, PLCg1 inh 16*, PLCb3 inh 2, KLK7 zymogen act 0, ADAM17 inh 9.8*, ADAM10 counter 20*, ADAM17 confirm 12*, PLCg1 ctr 5 and PLCb3 confirm 3.
Screening COc1cc(NC(=O)C/C(C)=N/NC(=O)Cc2ccccc2)c(OC)cc1Cl returned ADAM10 inh 7, PLCg1 inh 7, PLCb3 inh 1, KLK7 zymogen act -1, ADAM17 inh 11*, ADAM10 counter 13 and ADAM17 confirm 11*.
`CN1CCN(C(=O)/C(=C/c2ccccc2)c2ccccc2)CC1` gave ADAM10 inh 4, PLCg1 inh 9.8*, PLCb3 inh 9, KLK7 zymogen act 0, ADAM17 inh 8.7*, ADAM10 counter -9, ADAM17 confirm -4, PLCg1 ctr -6 and PLCb3 confirm -1.
Screening O=C(Nc1cccc(S(=O)(=O)C(F)F)c1)c1ccc(S(=O)(=O)N2CCOCC2)cc1 returned ADAM10 inh 13, PLCg1 inh 4, PLCb3 inh 13*, KLK7 zymogen act 0, ADAM17 inh 11*, ADAM10 counter 14, ADAM17 confirm 9.6*, PLCg1 ctr 0 and PLCb3 confirm 1.
Screening O=C(NCc1ccccc1Cl)C1CCCN(c2nc3ccccc3o2)C1 (stereo not given) returned ADAM10 inh 2, PLCg1 inh -1, PLCb3 inh -5, KLK7 zymogen act 0 and ADAM17 inh -2.
